# Experimental data taken from the supplement of paper PMC8387472.
# Legend:
# Assay in all cases: fraction of edited reads among all mapped reads; higher = more Cas9 editing
# Settings in all cases: mESC; 2uM; 72 h treatment, harvest day 5
# [1] = compound: Cc1cc(C)nc(SCC(=O)Nc2ncc(Cc3cccc4ccccc34)s2)n1
# [2] = compound: Cc1ccc(C(=O)NCCCCCC(=O)Nc2ccccc2N)cc1
# [3] = compound: Cc1cccc(CC(=O)N2CCc3c2ccc(-c2cn(C)c4ncnc(N)c24)c3F)n1
# [4] = compound: NC(=O)c1ccc2nc(-c3ccc(Oc4ccc(Cl)cc4)cc3)[nH]c2c1 [Chk 2 inhibitor II (BML-277)]
# Tucidinostat (Chidamide) = compound: Nc1cc(F)ccc1NC(=O)c1ccc(CNC(=O)/C=C/c2cccnc2)cc1 [Tucidinostat (Chidamide)]
# Pemetrexed = compound: Nc1nc2[nH]cc(CCc3ccc(C(=O)N[C@@H](CCC(=O)O)C(=O)O)cc3)c2c(=O)[nH]1 [Pemetrexed]
# [5] = compound: Nc1ncnc2c1c(-c1cnc3[nH]ccc3c1)nn2C1CCCC1
# [6] = compound: O=C(c1cccc(Cl)c1F)N1CCN(Cc2cccc(Nc3nccs3)n2)CC1
# Kenpaullone = compound: O=C1Cc2c([nH]c3ccc(Br)cc23)-c2ccccc2N1 [Kenpaullone]
# Genistein = compound: O=c1c(-c2ccc(O)cc2)coc2cc(O)cc(O)c12 [Genistein]
Target,fraction of edited reads among all mapped reads [1],fraction of edited reads among all mapped reads [2],fraction of edited reads among all mapped reads [3],fraction of edited reads among all mapped reads [4],fraction of edited reads among all mapped reads (Tucidinostat (Chidamide)),fraction of edited reads among all mapped reads (Pemetrexed),fraction of edited reads among all mapped reads [5],fraction of edited reads among all mapped reads [6],fraction of edited reads among all mapped reads (Kenpaullone),fraction of edited reads among all mapped reads (Genistein)
"44.0 (DMSO control at this site: 1-bp insertion 0.181, MH deletion 0.512, edited 0.123) ACACATACCTTCTTCGAGGCAGCCAGCATGATGAGACAGGTCTCCCACAAACACATCGTGT",0.232,0.141,0.191,0.167,0.124,0.138,0.124,0.11,0.265,0.167
"28.0 (DMSO control at this site: 1-bp insertion 0.035, MH deletion 0.77, edited 0.142) TGGTTCTTCCTTTGTAGAGAGTGTTCATCTGGGAATCTGGGACTTGGATGAGACAATCATT",0.267,0.152,0.212,0.19,0.126,0.14,0.153,0.11,0.297,0.198
"35.0 (DMSO control at this site: 1-bp insertion 0.01, MH deletion 0.72, edited 0.098) CCACTTTTAGAGAGGGTGAAAATCATCAGTTATCATCAGGGCAACAAATTGCTTTCTCCTA",0.179,0.117,0.147,0.122,0.0981,0.104,0.108,0.0696,0.209,0.151
"5.0 (DMSO control at this site: 1-bp insertion 0.214, MH deletion 0.567, edited 0.105) CGCTGACCCGAGACCTACGCGAACCGAAATCGGCGACCGGTGCGCAAGCAGGGCTGGCGTC",0.215,0.121,0.171,0.149,0.108,0.124,0.116,0.0928,0.248,0.157
"19.0 (DMSO control at this site: 1-bp insertion 0.121, MH deletion 0.101, edited 0.057) TCTGCAGGGGTCGGAACCCGGGGGCTAGGGCTATCCCGGGGGCTAGGGCTATTAGCGAACC",0.112,0.0637,0.0933,0.0726,0.0662,0.0698,0.0701,0.0542,0.141,0.0811
"29.0 (DMSO control at this site: 1-bp insertion 0.084, MH deletion 0.745, edited 0.133) TTGATGAACTTCCTCTTCTTCTCATGTCTCCGGTCTCCGGTAGGCCACGTGCATGGCCACT",0.239,0.147,0.189,0.165,0.129,0.13,0.144,0.0932,0.261,0.18
"1.0 (DMSO control at this site: 1-bp insertion 0.521, MH deletion 0.323, edited 0.141) GTGTCACAGTGCACGAGTGACGGGATAATGTGCTGACAGGTAATTGATAGGCTTCCAACTT",0.243,0.141,0.218,0.174,0.14,0.132,0.176,0.112,0.33,0.159
"47.0 (DMSO control at this site: 1-bp insertion 0.095, MH deletion 0.585, edited 0.118) GAGTGGTCCCGAGCCAGGAACTGTGTGTGTTGCAGGGGGGCAGTAACTCCCCAACTCCCTC",0.199,0.123,0.171,0.143,0.0948,0.12,0.129,0.0848,0.244,0.148
"42.0 (DMSO control at this site: 1-bp insertion 0.145, MH deletion 0.655, edited 0.132) GGGCTAAACCTATGAGCACAGTAGAACTAAGGGTGGGTGGTGTAGCTAAAGAACTTGACCA",0.241,0.15,0.193,0.167,0.115,0.127,0.135,0.107,0.251,0.18
8.0 GCATGCGTGTTTTGGGACAATGTAGTATACATTTGGGAGGCTCTCAGCTTTTCCCAATAAA,0.021,,,,0.0159,0.0154,0.0205,,0.0456,
"18.0 (DMSO control at this site: 1-bp insertion 0.114, MH deletion 0.789, edited 0.094) GCGCAAGTGCATAAGTTTTTCTTAAGGCGTGCCTTTAAGGCGTGCCTTTGTCGGTCCTGGA",0.155,0.0986,0.121,0.106,0.0855,0.0951,0.0956,0.0736,0.162,0.131
